# Records with an inconclusive call do not appear. Activity calls are given as the source filed them. Unless noted, the rule behind the calls is not given here.
# Tests used:
# [1] = qHTS profiling of the MIPE4 collection as inhibitors of Plasmodium falciparum (3D7) proliferation (AID 743344);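 note: scaled between DMSO vehicle wells and 0.29 µM artemisinin as full inhibition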; conditions: P. falciparum 3D7 in erythrocytes, SYBR Green DNA fluorescence, 72 h; at 28.5 µM unless noted
# Outline: (§1)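 Erythrocytes infected with P. falciparum (0.3% parasitemia, 2.5% hematocrit) incubated with compounds 72 h at 37 C, 5% CO2. Lysis with saponin/Triton buffer containing SYBR Green I, overnight at room temperature in the dark; DNA fluorescence (485/535 nm) normalised to 0.29 uM artemisinin and DMSO.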
# [2] = qHTS profiling of the MIPE4 collection as inhibitors of Plasmodium falciparum (DD2) proliferation (AID 743345); conditions: P. falciparum Dd2 in erythrocytes, SYBR Green DNA, 72 h; at 28.5 µM unless noted
# Outline: as §1
# [3] = qHTS profiling of the MIPE4 collection as inhibitors of Plasmodium falciparum (DD2) proliferation (Rep 2) (AID 743346); conditions: P. falciparum Dd2 in erythrocytes, SYBR Green DNA, 72 h; at 28.5 µM unless noted
# Outline: as §1
# [4] = qHTS profiling of the MIPE4 collection as inhibitors of Plasmodium falciparum (HB3) proliferation (AID 743347);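 note: plate controls were DMSO vehicle wells for no effect and artemisinin wells for full effect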; conditions: P. falciparum HB3 in erythrocytes, SYBR Green DNA, 72 h; at 28.5 µM unless noted
# Outline: as §1
# [5] = High-throughput drug toxicity screening in the BPDCN cell line Gen2.2 (AID 1224824); conditions: Gen2.2 BPDCN cells; at 45.8 µM (top of the series) unless noted;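 note: cells exposed to compounds for 48 h before reading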
# Outline: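 Gen2.2 cells (500/well) in phenol red-free RPMI with 10% FBS were exposed to compounds for 48 h at 37 °C, 5% CO2. Viability was read by CellTiter-Glo luminescence and normalized to DMSO (100%) and 9.2 uM bortezomib (0%).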
# [6] = High-throughput drug toxicity screening in the BPDCN cell line Cal-1 (AID 1224825); conditions: Cal-1 BPDCN cell viability, qHTS; at 45.8 µM (top of the series) unless noted
# Outline: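 Cal-1 cells, 500 per well in phenol-red-free RPMI with 10% FBS, exposed to compounds for 48 hours at 37C, 5% CO2. Viability read by CellTiter-Glo luminescence; percent activity normalized to DMSO (100%) and 9.2 uM bortezomib final (0%).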
# [7] = qHTS assay for measurement of the activity of small molecule inhibitors on Zika virus induced Caspase-3 activity in human iPSC derived neural progenitor cells (hNPCs) (AID 1224857; active = well fitted curve in the direction sought with a large enough effect; an effect the other way counts as inactive or inconclusive; note: nearly all actives have a fitted effect of over 65% in size; note: potency is the fitted concentration of half-maximal effect)
# Outline: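 Percent inhibition of virus-induced caspase-3/7 luminescence (Caspase-Glo), scaled between uninfected cells and Zika-infected cells. hNPCs received compound 1 hr before ZIKV at 2 FFU/cell, with 6 hours infection at 37 C.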
# [8] = qHTS assay for measurement of the activity of small molecule inhibitors on Zika virus induced Caspase-3 activity in human astrocytoma cells (AID 1224859; active = well fitted curve in the direction sought with a large enough effect; an effect the other way counts as inactive or inconclusive; note: potency is the fitted concentration of half-maximal effect)
# Outline: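 Luminescent caspase-3/7 read-out (30 min reagent, room temperature) in human SNB-19 cells infected 6 h with ZIKV (2 FFU/cell) after 1 h compound pre-incubation; Data were normalised to uninfected and infected wells.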
# [9] = qHTS assay to identify small molecule inhibitors of chordoma cells - UCH-2 (AID 1259356; active = well fitted curve in the direction sought with a large enough effect; an effect the other way counts as inactive or inconclusive; note: % is set by controls: 0 for no effect and ±100 for the full control effect)
# [10] = qHTS Screen of the MIPE 4.0 Collection Against Ewings Sarcoma (TC32) (AID 1259256; active = well fitted curve in the direction sought with a large enough effect; an effect the other way counts as inactive or inconclusive; note: nearly all actives have a fitted effect of over 45% in size; note: potency is the fitted concentration of half-maximal effect)
# Outline: (§2)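 Log-phase cells in RPMI with 5% FBS attached for 4 h, then received compounds as a titration for 48 h at 37C, 5% CO2. Viability was read by CellTiter-Glo luminescence and normalized to DMSO and no-cell wells.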
# [11] = qHTS profiling for inhibitors of Plasmodium falciparum (HB3) proliferation (AID 743324; active = well fitted curve in the direction sought with a large enough effect; an effect the other way counts as inactive or inconclusive;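 note: 100% = DMSO vehicle wells and 0% = artemisinin-treated control wells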); conditions: Plasmodium falciparum HB3 blood-stage proliferation; at 28.7 µM (top of the series)
# Outline: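 P. falciparum HB3 grown in erythrocytes (0.3% parasitemia, 2.5% hematocrit final) with compound for 72 h at 37 C, 5% CO2. Parasite DNA detected by SYBR Green after saponin/triton lysis overnight; normalized to 0.29 uM artemisinin and DMSO.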
# [12] = Identifying Small Molecule Inhibitors of Pancreatic Cancer Stem Cells (SN12C, Adherent) (AID 1259358; active = well fitted curve in the direction sought with a large enough effect; an effect the other way counts as inactive or inconclusive;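 note: cell survival measured after 48 h of compound exposure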; note: potency is the fitted concentration of half-maximal effect)
# Outline: (§3)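 Spheroids grown 14 days in stem cell media on hydrogel-coated nonadherent plates; 2D lines seeded directly. Compounds added after 4 h attachment, 48 h at 37C, 5% CO2; CellTiter-Glo luminescence normalized to DMSO (no inhibition) and no-cell wells (full inhibition).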
# [13] = Identifying Small Molecule Inhibitors of Pancreatic Cancer Stem Cells (A278, Adherent) (AID 1259361; active = well fitted curve in the direction sought with a large enough effect; an effect the other way counts as inactive or inconclusive;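 note: 100% = DMSO-treated cells and 0% = cell-free media-only wells; nearly all actives have a fitted effect of over 35% in size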)
# Outline: as §3
# [14] = Identifying Small Molecule Inhibitors of Pancreatic Cancer Stem Cells (Panc1, Adherent) (AID 1259362; active = well fitted curve in the direction sought with a large enough effect; an effect the other way counts as inactive or inconclusive;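 note: compound exposure lasted 48 h before the viability read; plate controls were DMSO-treated cells for no effect and cell-free media wells for full effect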); conditions: Potency: viability
# Outline: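 Luminescent ATP readout (CellTiter-Glo) quantifies surviving cells after a 48 h drug incubation. Normalization uses DMSO wells as no inhibition and media-only wells as full inhibition; bortezomib served as positive control.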
# [15] = qHTS Screen of the MIPE 4.0 Collection Against Ewings Sarcoma (EW8) (AID 1259255; active = well fitted curve in the direction sought with a large enough effect; an effect the other way counts as inactive or inconclusive; note: nearly all actives have a fitted effect of over 35% in size; note: potency is the fitted concentration of half-maximal effect;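 for viability: 100% = DMSO-treated cells and 0% = medium-only wells without cells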)
# Outline: as §2
# [16] = Identifying Small Molecule Inhibitors of Pancreatic Cancer Stem Cells (A2780, Spheroid) (AID 1259357; active = well fitted curve in the direction sought with a large enough effect; an effect the other way counts as inactive or inconclusive;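 note: spheroids pre-formed over 14 days in stem cell medium on hydrogel; potency is the fitted concentration of half-maximal effect; compound exposure lasted 48 h before the ATP luminescence read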); conditions: Potency: A2780 spheroid viability
# Outline: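 After a 4 h attachment period, compounds were pinned into wells and cultures held 48 h under standard incubator conditions. Viability was then measured as CellTiter-Glo luminescence following 10 min at room temperature.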
SMILES,"parasite growth, % of DMSO control [1] [%]","parasite growth remaining, % of DMSO control (lower = more inhibition) [2] [%]","parasite growth, % of control (lower = inhibition) [3] [%]","growth, % of control [4] [%]","cell viability, % of control (lower = more cytotoxic) [5] [%]",viability (% of control) [6] [%],Potency [7],Potency [8],outcome [9],Potency [10],"remaining proliferation (% of control), lower = more inhibition [11] [%]",Potency [12],IC50 (viability decrease) [13],Potency [14],Potency [15],Potency [16]
CCOC(=O)O[C@]1(C(=O)OCCl)CC[C@@H]2[C@H]3CCC4=CC(=O)C=C[C@]4(C)[C@@H]3[C@@H](O)C[C@@]21C,48.2,86.4,44.6,68.7,84.3,77.6,inactive,inactive,inactive,,,,,,,
C=C1C(=O)OC(CCCCCCCC)C1C(=O)O (stereo unspecified),,76.2,62.9,61.5,15.6,98,inactive,inactive,,26.4 µM (active),,,,,,
O=C(O)c1ccc(-c2cc3cccnc3c(-c3ccc4nonc4c3)n2)cc1,15.8,53.9,37.1,3.01,30.2,18.7,inactive,inactive,,26.4 µM (active),93.9,inactive,inactive,,,
N#C[C@H]1C[C@H]2C[C@@H]2N1C(=O)[C@@H](N)C12CC3CC(CC(O)(C3)C1)C2,97.9,103,97,,112,100,inactive,inactive,,16.6 µM (active),,,,,,
C[C@]12CC[C@@H]3c4ccc(O)cc4CC[C@H]3[C@H]1C[C@@H](O)[C@H]2O,87,91.2,76.7,63.5,77.1,67.8,inactive,inactive,,26.4 µM (active),,,,,,
O=c1cc(CN2CCOCC2)occ1OCCCCCSc1ccnc2cc(C(F)(F)F)ccc12,,56.7,33.6,12.1,186,75.4,inactive,inactive,,18.7 µM (active),17.5,,,inactive,,
CC(C)(Cc1ccc2ccccc2c1)NC[C@@H](O)COc1cccc(Cl)c1C#N,89.9,98.5,59.5,92,123,12.4,inactive,inactive,,14.8 µM (active),,,,,,
COc1ccc2cc(-c3nc(-c4ccc(S(C)=O)cc4)[nH]c3-c3ccncc3)ccc2c1 (stereo unspecified),,9.3,10.6,3.67,470,65.1,inactive,inactive,,20.9 µM (active),,,,,,
N#CC1(c2ccc(NC(=O)c3cccnc3NCc3ccncc3)cc2)CCCC1,18.4,,65.6,23.3,286,93.1,16.6 µM (active),18.7 µM (active),,inactive,,,,,,
CN(C[C@@H]1COCCO1)S(=O)(=O)Nc1ccc2ccc3ncc(-c4cnn(C)c4)cc3c(=O)c2c1,13.4,,21.5,7.9,12.9,7.57,inactive,inactive,,,,,,,18.7 µM (active),
Nc1ncnc2c1ncn2[C@@H]1O[C@H](CO)C[C@@H]1O,,56.1,57.5,79,96.4,39.8,inactive,inactive,,,,,,,inactive,
O=C(O)c1c(Cl)c(Cl)c(Cl)c(Cl)c1-c1c2cc(I)c(=O)c(I)c-2oc2c(I)c(O)c(I)cc12,83.8,97.1,,88.8,96.1,55.1,inactive,inactive,,18.7 µM (active),,,,,,
COc1ccc2c(Oc3ccc(NC(=O)c4c(C)n(CC(C)(C)O)n(-c5ccccc5)c4=O)nc3)ccnc2c1,9.27,18.1,37,8.88,29.7,17.2,inactive,inactive,,18.7 µM (active),,,,,,
CCOC(CN1C(=O)[C@](CC(=O)Nc2ccc(C)cc2)(NC(=O)Nc2ccc(C)cc2)c2ccccc21)OCC,14,38.2,26.1,15.7,45.2,46.4,inactive,inactive,,inactive,10.1,23.5 µM (active),,,,0.0059 µM (active)
COCCCCC(=NOCCN)c1ccc(C(F)(F)F)cc1,47.6,56.9,,47.6,56,88.3,inactive,inactive,inactive,,,,,,,
O=C(O)c1ccc(-c2c[nH]c3ncc(-c4ccccc4)cc23)cc1C1CCCC1,5.48,8.18,9.67,3.77,116,73.1,inactive,inactive,,inactive,,,,,,
Cc1ccn(-c2ccc(-c3ncco3)cc2)c(=O)c1-c1ccc2nc(N)ncc2c1,21.1,78.6,56.7,72.3,316,62.2,inactive,inactive,,3.72 µM (active),,,,,,
NC(=O)[C@@H](CCC(F)(F)F)N(Cc1ccc(-c2ncon2)cc1F)S(=O)(=O)c1ccc(Cl)cc1,50.8,,54.6,,127,93.2,inactive,inactive,,14.8 µM (active),,,,,,
Cc1[nH]c(C=C2C(=O)Nc3ccc(S(=O)(=O)Cc4c(Cl)cccc4Cl)cc32)c(C)c1C(=O)N1CCC[C@H]1CN1CCCC1,6.34,,,5.52,6.62,2.43,inactive,inactive,,37.2 µM (active),,,,,,

# — PubChem BioAssay (NCATS)
